# Source: PubChem BioAssay AID1159580 (chemical genetic matrix, 2015)
# Several values for one entry are separate records, joined by “and”; a condition that tells them apart may be missing. Identical values can stand only once. In all, about 5,500 compounds went through this assay and about 2,000 (36%) were called active. Inconclusive results (about 18%) are left out. The list shows a part of the results. Unmarked numbers belong to inactive results. Rule as the data show it: active = normalized growth mostly below about 0.91 (no sharp cut-off); inconclusive = no clear call, values can overlap the other calls; inactive = mostly above about 0.92.
# Experiment: chemical genetic growth profiling, strain panel (AID 1159580);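 also: tested at 20 µM; growth read once vehicle control cultures reached saturation at 30 °C; 1 = growth at the plate median or of vehicle wells; lower values mean less growth of the strain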
# Conditions: S. cerevisiae deletion strains, growth OD
structure (smiles),measurement,setting,value
C#C[C@]1(O)CCC2C3CCc4cc(O)ccc4C3CC[C@@]21C (some centres not stated),normalized growth,"locus YAL013W, strain DEP1, hits give low values",1
same,normalized growth,"locus YAL021C, strain ccr4, hits give low values",1.06
same,normalized growth,"locus YAL026C, strain drs2, hits give low values",0.951
same,normalized growth,"locus YAL030W, strain snc1, hits give low values",1.02
same,normalized growth,"locus YBL061C, strain skt5, hits give low values",0.998
same,normalized growth,"locus YBR009C, strain hhf1, hits give low values",0.894 (active)
same,normalized growth,"locus YBR021W, strain FUR4, hits give low values",0.94
same,normalized growth,"locus YBR023C, strain chs3, hits give low values",0.996
same,normalized growth,"locus YBR171W, strain sec66, hits give low values",1.02
same,normalized growth,"locus YBR229C, strain ROT2, hits give low values",1.02
same,normalized growth,"locus YBR231C, strain swc5, hits give low values",1
same,normalized growth,"locus YBR279W, strain paf1, hits give low values",1
same,normalized growth,"locus YCL011C, strain gbp2, hits give low values",1.01
same,normalized growth,"locus YCL016C, strain dcc1, hits give low values",0.988
same,normalized growth,"locus YCL029C, strain bik1, hits give low values",0.942
same,normalized growth,"locus YCL061C, strain MRC1, hits give low values",0.968
same,normalized growth,"locus YCL069W, strain vba3, hits give low values",1.02
same,normalized growth,"locus YCR088W, strain abp1, hits give low values",1.02
same,normalized growth,"locus YDL005C, strain med2, hits give low values",1.04
same,normalized growth,"locus YDL035C, strain GPR1, hits give low values",0.853 (active)
same,normalized growth,"locus YDL040C, strain nat1, hits give low values",1.03
same,normalized growth,"locus YDL074C, strain BRE1, hits give low values",0.833
same,normalized growth,"locus YDL101C, strain DUN1, hits give low values",0.989
same,normalized growth,"locus YDL185W, strain tfp1, hits give low values",1.02
same,normalized growth,"locus YDL192W, strain arf1, hits give low values",1.01
same,normalized growth,"locus YDR001C, strain nth1, hits give low values",1.04
same,normalized growth,"locus YDR069C, strain doa4, hits give low values",0.991
same,normalized growth,"locus YDR101C, strain arx1, hits give low values",0.956
same,normalized growth,"locus YDR137W, strain rgp1, hits give low values",0.738 (active)
same,normalized growth,"locus YDR159W, strain sac3, hits give low values",0.908
same,normalized growth,"locus YDR162C, strain NBP2, hits give low values",0.843
same,normalized growth,"locus YDR195W, strain ref2",1.25 [resistant] (active)
same,normalized growth,"locus YDR297W, strain sur2, hits give low values",1.01
same,normalized growth,"locus YDR318W, strain mcm21, hits give low values",0.945
same,normalized growth,"locus YDR334W, strain swr1, hits give low values",1.05
same,normalized growth,"locus YDR335W, strain msn5, hits give low values",0.959
same,normalized growth,"locus YDR388W, hits give low values",1.02
same,normalized growth,"locus YDR392W, strain spt3, hits give low values",0.617 (active)
same,normalized growth,"locus YDR502C, strain sam2, hits give low values",0.93
same,normalized growth,"locus YEL003W, strain gim4, hits give low values",0.938
same,normalized growth,"locus YEL037C, strain rad23, hits give low values",1.02
same,normalized growth,"locus YEL061C, strain CIN8 (second series), hits give low values",1.03
same,normalized growth,"locus YEL061C, strain CIN8, hits give low values",1.04
same,normalized growth,"locus YER015W, strain faa2, hits give low values",1.01
same,normalized growth,"locus YER016W, strain bim1, hits give low values",0.934
same,normalized growth,"locus YER110C, hits give low values",1.03
same,normalized growth,"locus YER111C, strain swi4, hits give low values",1.06
same,normalized growth,"locus YER155C, strain BEM2 (second series), hits give low values",1.07
same,normalized growth,"locus YER155C, strain BEM2, hits give low values",1.06
same,normalized growth,"locus YER167W, strain BCK2, hits give low values",1
same,normalized growth,"locus YFR010W, strain ubp6, hits give low values",1.01
same,normalized growth,"locus YGL078C, strain dbp3, hits give low values",0.904 (active)
same,normalized growth,"locus YGL086W, strain mad1, hits give low values",0.951
same,normalized growth,"locus YGL167C, strain pmr1, hits give low values",1.02
same,normalized growth,"locus YGL173C, strain kem1, hits give low values",0.904
same,normalized growth,"locus YGL227W, strain vid30, hits give low values",1.05
same,normalized growth,"locus YGL240W, strain doc1, hits give low values",0.918
same,normalized growth,"locus YGL248W, strain PDE1, hits give low values",0.952
same,normalized growth,"locus YGL253W, strain hxk2, hits give low values",0.963
same,normalized growth,"locus YGR078C, strain PAC10, hits give low values",0.877
same,normalized growth,"locus YGR135W, strain pre9, hits give low values",0.949
same,normalized growth,"locus YGR252W, strain gcn5, hits give low values",0.653 (active)
same,normalized growth,"locus YHR013C, strain ard1, hits give low values",1.17 [resistant] (active)
same,normalized growth,"locus YHR027C, strain rpn1, hits give low values",0.981
same,normalized growth,"locus YHR030C, strain SLT2, hits give low values",1.02 and 0.96
same,normalized growth,"locus YHR079C, strain IRE1 (second series), hits give low values",0.979
same,normalized growth,"locus YHR079C, strain IRE1, hits give low values",0.968
same,normalized growth,"locus YHR094C, strain hxt1, hits give low values",1.03
same,normalized growth,"locus YHR129C, strain ARP1, hits give low values",0.993
same,normalized growth,"locus YHR142W, strain chs7, hits give low values",0.946
same,normalized growth,"locus YHR200W, strain rpn10, hits give low values",1.01
same,normalized growth,"locus YIL066C, strain RNR3, hits give low values",0.913
same,normalized growth,"locus YIL073C, strain SPO22, hits give low values",1.01
same,normalized growth,"locus YIL125W, strain kgd1, hits give low values",1
same,normalized growth,"locus YIR030C, strain dcg1, hits give low values",0.999
same,normalized growth,"locus YJL092W, strain hpr5, hits give low values",1.02
same,normalized growth,"locus YJL095W, strain BCK1 (second series), hits give low values",1
same,normalized growth,"locus YJL095W, strain BCK1, hits give low values",0.861 and 1
same,normalized growth,"locus YJL115W, strain asf1, hits give low values",1.05
same,normalized growth,"locus YJL129C, strain trk1, hits give low values",0.946
same,normalized growth,"locus YJL134W, strain LCB3, hits give low values",1.03
same,normalized growth,"locus YJL154C, strain vps35, hits give low values",1.05
same,normalized growth,"locus YJL164C, strain tpk1, hits give low values",0.952
same,normalized growth,"locus YJL166W, strain qcr8, hits give low values",0.973
same,normalized growth,"locus YJL168C, strain set2, hits give low values",1.02
same,normalized growth,"locus YJL187C, strain SWE1 (second series), hits give low values",0.931
same,normalized growth,"locus YJL187C, strain SWE1, hits give low values",1.02
